This is an account of results in PubChem BioAssay AID1159524 (National Center for Advancing Translational Sciences (NCATS), 2015).

Values joined by “and” are separate entries in the source; they are usually repeats but may differ in a detail not shown here. Equal values may be shown once. Out of some 410,000 compounds screened, about 5,100 (1.2%) were called active. Roughly 8% stayed inconclusive and do not appear here. The sample as a whole holds a higher share of actives than the screen did. Values without a mark were called inactive. Calls follow the shape of the full dose curve; tested in HEK293T cells.
% is scaled to controls: 0 for no effect and ±100 for the full control effect; potency is read from the fitted curve at half-maximal effect.

This assay can be described thus: High Throughput Screening for Foot and Mouth Disease Virus Antivirals. Also: read-out not given here; nearly all actives have a fitted effect of over 45% in size. The conditions noted are these: FMDV antiviral cell-based qHTS; series mostly up to 57.9 µM; activity change, negative = inhibition: at the top concentration.
Regarding `CC(O)(c1cccc(F)c1)c1nc(-c2ccc3c(c2)OCO3)cs1` (stereo not given), the “activity change, negative = inhibition” value is -19.4%. Consider `O=C(Nc1ccccc1)N1CCN(C2c3ccccc3-c3ccccc32)CC1`, for which the “activity change, negative = inhibition” value is -14%. Take `COc1cccc(-c2ccc(O)c(CNC3CN4CCC3CC4)c2)n1` (stereo not given): the “activity change, negative = inhibition” value was -2.84%. In the case of `CCOC(=O)c1cc(C)nc(S(C)(=O)=O)c1C#N`, the Potency is 35.5 µM (active). For `CCn1c(C(=O)Nc2cc(Cl)ccc2C)cc2sc(Cl)cc21`, the “activity change, negative = inhibition” value was 14.9%. The same measure, in the same setting: the same measure for `O=C(c1cc(C(F)(F)F)cc(C(F)(F)F)c1)N1CCC2(CC1)CN(c1ccncc1)C2`: 9.6%. Still for that read-out and setting: the same measure for `COCCn1c(=O)c(-c2cc(F)cc(F)c2)nc2cncnc21`: -13.8%. Still for that read-out and setting: the same measure for `Clc1ccc([C@@H]2C[C@H]3CC[C@@H]2N3)cn1`: -11.7%; for `CCOC(=O)c1c(C)[nH]c(C)c1C(=O)COC(=O)/C=C/c1cccc([N+](=O)[O-])c1`: -27.2%. Regarding `Cc1ccc2nc(COc3ccc(N(C)S(=O)(=O)c4ccccc4)cc3)cc(=O)n2c1`, the Potency is 31.6 µM (active). Consider `Cc1cc(NC(=O)c2cccc(Cl)c2)ccc1-c1cc2ccccc2oc1=O`, for which the “activity change, negative = inhibition” value was 14.4%. The same measure, in the same setting: the same measure for `CCCCC/C=C\C/C=C\C/C=C\C/C=C\CCCCCC(=O)NCCO`: -8.95% [at 6.7 µM]; for `Cc1ccnc(SCCn2c(Br)nc3c2c(=O)[nH]c(=O)n3C)n1`: -13.3%. Still for that read-out and setting: for `Cc1ccc(COC(=O)CN2C(=O)NC3(CCCC3)C2=O)cc1` the value was 1.27%. For the compound `COc1cc(OC)c2c(c1Cl)OC1(C2=O)C(O)=CC(=O)CC1C` (stereo not given), the “activity change, negative = inhibition” value was -10%. Still for that read-out and setting: the same measure for `CCS(=O)(=O)c1ncc(N(Cc2ccc(F)cc2)Cc2ccco2)c(C(=O)Nc2cc(C)ccc2C)n1`: 7.45%. On the same count and under the same terms, the same measure for `Cc1cccc(C(CC(=O)NCC2(c3ccccc3)CCCC2)c2ccccc2)c1O` (stereo not given): -17.6%.

Regarding `CCCS(=O)(=O)N1CCC(C(=O)NCCCN(C)Cc2ccccc2)CC1`, the Potency is 28.2 µM (active).

Regarding `O=C1/C(=C\c2ccc([N+](=O)[O-])cc2)CS(=O)(=O)C/C1=C/c1ccc([N+](=O)[O-])cc1`, the Potency is 2.24 µM (active). Consider `COc1ccc(C(=O)N2CCC3(CCCN(C(c4ccccc4)c4ccccc4)C3)CC2)cc1`, for which the “activity change, negative = inhibition” value was 2.28%. Same read-out and setting: for `Cc1cccc(NC(=O)Cn2c(C(F)(F)F)nc3ccccc32)c1C` the value was -0.0408%; for `O=C(C1CCC(Cn2c(=O)c3sccc3n(Cc3ccccc3F)c2=O)CC1)N1CCCCC1` (stereo not given), 0%; for `COCCn1c(=O)c(C)nc2cnc(N(C)C)nc21`, -13.5%. `COc1cccc(CNc2nccn(-c3ccc(OC)c(OC)c3)c2=O)c1`: the “activity change, negative = inhibition” value is -12.6%. In the case of `COc1ccc(-c2nc3sc(CCNC(=O)C(C)(C)C)c(C)n3n2)cc1`, the “activity change, negative = inhibition” value is -39.9%. The same measure, in the same setting: for `COc1cc(CCC(=O)Nc2ccncc2Cl)cc(OC)c1OC` the value was -24.3%.

Turning to `Cn1c(=O)c2c(nc(NCCc3ccccc3)n2Cc2ccccc2)n(C)c1=O`, the Potency was 14.1 µM (active). In the case of `COC(=O)[C@@H]1C[C@H](NC(=O)c2ccccc2C(F)(F)F)CN1Cc1cccc(O)c1`, the “activity change, negative = inhibition” value is -13.1%. The same measure, in the same setting: for `Cc1cccc(Nc2cc(C)nc(-n3nc(C)cc3C)n2)c1` the value was -11.9%; for `O=P(O)(O)C(O)c1ccc2ccccc2c1` (stereo not given), 1.06%. The same measure, in the same setting: for `Nc1ccc2c(c1)C(=Cc1cccnc1)c1ccccc1-2` the value was 9.55%; for `Cc1cccc(N2CCN(C(=O)c3ccc4c(c3)CCN4S(=O)(=O)c3ccccc3)CC2)c1C`, -17.5%. The same measure, in the same setting: for `c1ccc(-c2cnc(CN3CCN(c4ccccc4)CC3)o2)cc1` the value was 7.04%. As to `CCCS(=O)(=O)c1ncc(Cl)c(C(=O)Nc2scc(-c3ccccc3)c2C(=O)OCC)n1`, the Potency is 25.1 µM (active). For `C/C=C1\C2C=C(C)CC1(N)c1ccc(=O)[nH]c1C2` (stereo not given), the “activity change, negative = inhibition” value was 6.47% [at 97.4 µM]. Turning to `COc1ccc(CCNc2ncnc3nc[nH]c23)cc1OC`, the Potency was 25.1 µM (active). Turning to `CSc1ccccc1N1CCN(CCCCCC(=O)NC2CCCc3ccccc32)CC1` (stereo not given), the “activity change, negative = inhibition” value was -25%. Consider `N#CCCn1c(=O)c(-c2cc(F)cc(F)c2)nc2cnc(Oc3ccccc3)nc21`, for which the “activity change, negative = inhibition” value is -7.27%. For `O=C(NCc1ccco1)C1(c2ccc(Cl)cc2)CCCC1`, the “activity change, negative = inhibition” value was -11.9%.

For `CCOC(=O)c1c(C)[nH]c(C)c1S(=O)(=O)N(C)CC(=O)N1CCN(c2ccccc2)CC1`, the “activity change, negative = inhibition” value was 12%. For the compound `CCn1c(SCC(=O)Nc2nc(C)cs2)nnc1C(C)NC(=O)c1ccccc1` (stereo not given), the “activity change, negative = inhibition” value is -1.72%. Same read-out and setting: for `COCCCN1C(=O)c2ccc(C(=O)Nc3ccc(OC)cc3OC)cc2C1=O` the value was -11.7%; for `CCn1c(CSc2nc(C)cc(C)n2)nnc1SCC(N)=O`, -14.6%. Take `CC(C)(C)OC(=O)N[C@H](C(=O)OC(C)(C)C)c1ccc(Br)cc1`: the “activity change, negative = inhibition” value was 0%. On the same count and under the same terms, for `Fc1cccc(/C=N\N=C/c2cccc(F)c2)c1` the value was 48.9%. The same measure, in the same setting: for `COCc1c(C(=O)NC2CCCCC2)cnn1-c1nccc(-c2ccccc2OC)n1` the value was -1.95%; for `Cc1cc(C)cc(-n2c(SCC(=O)NCC3CCCO3)nc3c([nH]c4ccccc43)c2=O)c1` (stereo not given), 0.888%; for `O=C(Nc1nc2ccc(F)cc2s1)c1nc(SCc2ccccc2F)ncc1Cl`, -23.3%. For the compound `CC(=O)Nc1cccc(OCC(=O)/C=C2\N(C)c3ccccc3C2(C)C)c1`, the Potency was 25.1 µM (active). As to `COc1cccc(C2C(C(=O)Nc3ccc(C)cc3C)=C(C)Nc3c(C(=O)Nc4ccccc4)cnn32)c1` (stereo not given), the “activity change, negative = inhibition” value is -7.93%. For `CC(=O)Nc1ccccc1-c1nc(CNC(=O)c2ccc(Cl)cc2)c(C)o1`, the “activity change, negative = inhibition” value was 32.2%.

For the compound `O=C(NCc1ccc(Cl)cc1)c1ccc2c(c1)nnn2C1CCCC1`, the “activity change, negative = inhibition” value is -14.3%.

For the compound `Cc1ccccc1NC(=O)Cn1c(=O)n(CCCCC(=O)NCc2ccccc2Cl)c(=O)c2ccccc21`, the “activity change, negative = inhibition” value was -24.8%.

For `Cc1cccc(-n2c(SCC(N)=O)nc3c(c2=O)C2(CCCCC2)Cc2ccccc2-3)c1`, the Potency is 14.1 µM (active). In the case of `Cc1ccc(C(=O)NC2CCN(C(=O)Nc3ccc(F)cc3)CC2)cc1`, the “activity change, negative = inhibition” value was 0%. On the same count and under the same terms, for `COCCNC(=O)c1cc(-c2cccc(Cl)c2)on1` the value was 33.4%; for `COc1ccc(CNC(=O)COc2ccccc2C(=O)c2cnn(-c3ccccc3)c2)cc1OC`, -16.8%. As for `CN1C2CC3CC1C(O3)C2O` (stereo not given), the “activity change, negative = inhibition” value is 1.94%. The same measure, in the same setting: the same measure for `COc1ccc(-c2noc(-c3ccc(N4CCN(c5ccccc5)CC4)c([N+](=O)[O-])c3)n2)cc1OC`: -12.9%. Same read-out and setting: for `CCCC(=O)Nc1ccc(C(=O)NCCCn2ccnc2)cc1` the value was 20.8%. The same measure, in the same setting: the same measure for `CCC(C)[C@@H](N)C(=O)O` (stereo not given in full): 0.711%. Take `Cc1noc(C)c1-c1nccc(N2CCOCC2)n1`: the “activity change, negative = inhibition” value is -12.1%.

For `C[C@@H]1C[C@@H]2O[C@H]2/C=C\C=C\C(=O)Cc2c(Cl)c(O)cc(O)c2C(=O)O1`, the Potency is 0.1 µM (active).

`CC(=O)N1CCCc2cc(S(=O)(=O)N3CCCC(C(=O)N4CCN(c5cccc(Cl)c5)CC4)C3)ccc21` (stereo not given): the Potency was 17.8 µM (active) and 12.6 µM (active). Take `COc1ccccc1-c1cc(NCc2cccs2)ncn1`: the “activity change, negative = inhibition” value is 9.02%.

Turning to `COc1ccc(CCC(=O)c2c(O)cc(OC3OC(CO)C(O)C(O)C3O[C@@H]3OC(C)C(O)C(O)C3O)cc2O)cc1O` (stereo not given in full), the “activity change, negative = inhibition” value is 7.43%. Same read-out and setting: for `CCc1ccccc1OCCSc1nc(-c2cccs2)nc2cc(=O)[nH]n12` the value was -15.2%; for `Cc1cccc(CC(=O)Nc2cccc(-c3cn4cccnc4n3)c2)c1`, 18.4%. The same measure, in the same setting: the same measure for `COc1ccc(-c2csc3ncnc(Oc4ccc5c(C)cc(=O)oc5c4)c23)cc1`: -19.5%.

As for `Cc1ccc(NC(=O)c2nc(S(=O)(=O)Cc3cccc(C)c3)ncc2Cl)cc1`, the Potency was 25.1 µM (active). Take `Cc1ccc2nc(CNC(=O)c3ccccc3)[nH]c2c1`: the “activity change, negative = inhibition” value is 69.6%. In the case of `CCCn1ccc2c(OCC(=O)NCc3ccc(F)cc3)cccc2c1=O`, the “activity change, negative = inhibition” value was 0%. The same measure, in the same setting: the same measure for `Cc1ccccc1C(=O)NCc1nc(-c2ccc(Cl)cc2)no1`: -24.1%. `Cc1nc2nc(NCc3cccc(Br)c3)[nH]n2c(=O)c1Cc1ccccc1`: the “activity change, negative = inhibition” value is -16.8%. Same read-out and setting: for `CCN1CCN(Cc2c(O)ccc3oc(C)c(C(=O)Nc4ccc(C)cc4C)c23)CC1` the value was -16.2%; for `COc1cccc(NC(=S)C(C#N)=C2N(C)c3ccccc3N2C)c1`, 5.09%. On to `COC(=O)C1CCCCN1Cc1ccc2c(c1)CN(Cc1cc(OC)c3c(c1)OCO3)CCO2` (stereo not given), for which the “activity change, negative = inhibition” value was -17.6%. Same read-out and setting: for `CC(=O)OCC(=O)[C@@]1(O)CCC2C3CCC4=CC(=O)CC[C@]4(C)C3C(=O)C[C@]21C` (stereo not given in full) the value was 4.63%; for `Cc1ccccc1Cn1nc(C)c(NC(=O)c2cc(-c3ccc(F)cc3)on2)c1C`, -21.6%. Still for that read-out and setting: for `CC(C)C(=O)NC(C)c1nnc2n1CCN(Cc1cccc3ncccc13)CC2` (stereo not given) the value was -10.8%. For `COC(=O)CCNc1ccc2c(c1)OCCO2`, the Potency was 11.2 µM (active). Regarding `CCN1CCC(O)(/C=C/c2ccc(C)cc2)C(C(=O)/C=C/c2ccc(C)cc2)C1` (stereo not given), the Potency was 28.2 µM (active). `CC1C(C)N(C(=O)CCl)c2ccccc2N1C(=O)CCl` (stereo not given): the Potency is 3.55 µM (active). `COc1cc(Cl)c(C)cc1Nc1nnc(-n2nc(C)cc2C)c2ccccc12`: the “activity change, negative = inhibition” value was -24.8%. Still for that read-out and setting: the same measure for `O=C(O)c1cc(S(=O)(=O)N(Cc2ccccc2)c2ccccc2)ccc1Cl`: 6.32%. Turning to `CNS(=O)(=O)c1cccc(C(=O)OCC(=O)N2c3ccccc3NC(=O)C2(C)C)c1`, the “activity change, negative = inhibition” value is -4.37%. The same measure, in the same setting: the same measure for `CCCC(=O)Nc1ccc(NC(=O)c2sc3ccccc3c2Cl)cc1`: 0%; for `CCN1C[C@]2(COC)C(O)C[C@H](OC)[C@@]34C5C[C@]6(O)C(OC)C(O)[C@](OC(C)=O)(C5C6OC(=O)c5ccccc5)C(C(OC)C23)C14` (stereo not given in full): -3.96%.

Consider `CN1CCN(c2ncc3nc(-c4ccc(Cl)cc4)c(=O)n(-c4ccccc4)c3n2)CC1`, for which the “activity change, negative = inhibition” value was 0.45%. Turning to `C#Cc1cc(N2CCN(C(=O)c3ccoc3)CC2)n2nc(-c3cccc(Cl)c3)cc2n1`, the Potency was 11.2 µM (active). Regarding `CC(=O)Nc1ccc(-c2csc(NC(=O)Nc3ccccc3)n2)cc1`, the Potency was 15.8 µM (active). In the case of `O=C(COC(=O)c1ccccc1)c1ccc2c(c1)OCCO2`, the Potency is 12.6 µM (active). `CCc1nn(CC(=O)Nc2cc(C)cc(C)c2)c(=O)c2cc3sccc3n12`: the “activity change, negative = inhibition” value was -19%. Same read-out and setting: for `COc1cc(C(=O)NNC(=O)c2ccc(S(=O)(=O)N3CCCCC3)cc2)cc(OC)c1OC` the value was -17.5%.

On to `COc1ccc(N2CCN(C(=O)CSc3nnc4ncccn34)CC2)cc1`, for which the “activity change, negative = inhibition” value was -1.95%.
